From PubChem BioAssay
Htt clearance – clearance of mutant huntingtin inclusions, primary screen, imaging, HeLa Exon1htt(103Q)mCFP, confocal imaging. aggregate imaging; zero = plate's median compound well. inhibition, % at 1.5 µM. 0.42% of 47,000 active. AID 853, 2007;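 active means inhibition of aggregate fluorescence above about 70%, also judged a hit by eye on the cell image, limit read from the data, passing the limit was not always enough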;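 further: cells exposed to compound for three days before fixation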
WNV NS2B-NS3 inh – inhibitors of WNV NS2B-NS3 protease, primary screen, biochemical, fluorogenic substrate | Genome polyprotein (West Nile virus), P06935 | fluorogenic substrate Ex360/Em465; stronger effect = lower value | z-score (concentration not given with the values) | 0.18% of 65,000 active | AID 577, 2007; in the data active means z-score below about -3
Target sequence (P06935 1371-1501 limits assumed): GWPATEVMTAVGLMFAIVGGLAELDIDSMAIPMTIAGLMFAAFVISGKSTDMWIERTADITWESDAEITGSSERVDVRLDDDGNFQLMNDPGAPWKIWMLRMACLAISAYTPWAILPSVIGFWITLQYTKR
Target sequence (P06935 1502-1679 limits assumed): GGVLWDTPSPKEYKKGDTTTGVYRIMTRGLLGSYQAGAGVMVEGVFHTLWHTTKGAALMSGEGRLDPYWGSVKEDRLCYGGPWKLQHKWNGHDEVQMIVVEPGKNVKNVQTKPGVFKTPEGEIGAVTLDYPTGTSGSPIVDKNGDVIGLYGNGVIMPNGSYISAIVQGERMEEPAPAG
SK-BR-3 tox 24h – SK-BR-3 proliferation inhibitors, primary screen, cell-based, human, 24 h. viability, % at 10 µM. SK-BR-3 viability, CellTiter-Glo ATP luminescence; stronger effect = lower value. AID 847, 2007. 0.47% of 41,000 active;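 active means viability at or below the median of all test compounds minus 3 SD, in both replicates if run twice, cut at about 45% in these data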
Hits are given with their value; - = inactive; . = not tested or not shown. Hits are enriched below; roughly 0.64% of the tested compounds scored in any of these assays.

SMILES	Htt clearance	WNV NS2B-NS3 inh	SK-BR-3 tox 24h
CCOC(=O)C(CC(=O)O)N1CCCCC1 (centres undefined)	-	-3.1	-
COC(=O)c1ccccc1NC(=O)c1cc(-c2ccc(OC)c(OC)c2)on1	71	-	-
COc1cc(-c2nnc3sc(-c4ccccn4)nn23)cc(OC)c1OC	.	-	-
O=C(Nc1ccc(Cl)c(Cl)c1)N(CCCN1CCOCC1)Cc1cccs1	-	.	.
Cc1cc(NC(=O)CCCS(=O)(=O)c2nc(-c3cccs3)cc(C(F)(F)F)n2)no1	-	-	36.8
COC(=O)c1cccc(CSc2nnc(-c3ccco3)n2-c2ccccc2)c1	.	-	35
CCN(CC)CCNC(=O)c1ccc(NC(C)=O)cc1	.	-	-
O=C(c1ccc(CS(=O)(=O)c2ccccc2)o1)N1CCN(c2ncccn2)CC1	-	-	.
O=C(NCc1ccccc1)c1ccc(=O)[nH]n1	.	-	-
CC1=NC(=O)C(N=Nc2cccc3ccccc23)N1c1ccccc1 (centres undefined)	-	.	.
CCn1c(SCC(=O)NCc2ccco2)nc2c1c(=O)n(C)c(=O)n2C	.	-	42.0
Cc1n[nH]c(C)c1S(=O)(=O)N(CC(=O)Nc1ccc2c(c1)OCCO2)c1ccc(C(C)C)cc1	.	-	.
COc1cccc(NC(=O)N2CCC(C(N)=O)(N3CCCCC3)CC2)c1	-	-	39.5
COC(=O)c1cc(=O)nc2sccn12	.	-	.
CSc1ccccc1NC(=O)COc1ccc(S(=O)(=O)N2CCCC2)cc1	-	-	-
CC12CCC(C(=O)NCc3ccc4c(c3)OCO4)(OC1=O)C2(C)C (centres undefined)	71	-	-
COc1ccc(-c2noc(C3CCCN(C(=O)c4ccccc4OC)C3)n2)cc1OC (centres undefined)	-	-	-
COc1ccc(CCNC(=O)C2CCN(c3ccc(N4CCOCC4)nn3)CC2)c(OC)c1	-	.	.
COc1ccc(S(=O)(=O)Nc2nc3ccccc3s2)cc1OC	-	.	.
N=c1sccn1CC(=O)Nc1cccc2ccccc12	-	.	.
COc1ccccc1NC(=O)CSc1nnnn1-c1ccc(C)cc1	74	.	.
COc1cc2[nH]c(=O)n(CCCCCC(=O)N3CCN(c4ccccc4)CC3)c(=O)c2cc1OC	.	.	-
CCC1C(=O)N=C(SCC(=O)Nc2ccc(C(=O)OC)cc2)NC1=O (centres undefined)	.	-	44.0
COC(=O)c1ccc(-n2nnnc2SCC(=O)Nc2cc(OC)ccc2OC)cc1	-	-	-
CCOC(=O)C1=C(c2ccccc2)O/C(=C(\C(=O)OC)C(F)(F)F)S1	-	.	.
SMILES	Htt clearance	WNV NS2B-NS3 inh	SK-BR-3 tox 24h
O=C(Cc1ccccc1)NCc1nc2ccccc2[nH]1	87.6	-	.
COc1ccc(S(=O)(=O)N2CCC(C(N)=O)(N3CCCCC3)CC2)cc1	.	-	.
COc1cccc(CNC(=O)C2CCN(S(=O)(=O)c3ccc4c(c3)CCC(=O)N4)CC2)c1	.	-3.26	.
COc1cccc(CNC(=O)C2CCN(S(=O)(=O)c3ccc(F)cc3)CC2)c1	-	-	-
CCOC(=O)c1c(C)oc2cc3c(C(=O)OCC)c(C)oc3cc12	-	.	.
COCCn1c(SCc2ccc(C(=O)OC)o2)nc2cc(Cl)ccc2c1=O	-	-	.
CNC(=O)CN(c1ccc(C(C)C)cc1)S(C)(=O)=O	-	-	-
O=C(c1ccc(Cl)cc1)c1oc2ccccc2c1CS(=O)c1ccccc1 (centres undefined)	-	.	.
O=C1NCC(O)=C1C=NCCCO	.	-	31.2
CCOC(=O)c1[nH]c2ccccc2c1NC(=O)CC	.	-4	.
COc1cc(OC)cc(C(=O)Nc2ccc(-n3cnnn3)c(C)c2)c1	-	-	.
CCn1c(CNc2cccc(Cl)c2)nnc1SCc1ccccc1	.	-	37
COc1cccc(C2C(C(=O)c3cccs3)=C(O)C(=O)N2CCCn2ccnc2)c1OC (centres undefined)	.	-	-
COc1cc(NC(=O)c2cccs2)c(OC)cc1NC(=O)c1ccco1	.	-	-
COc1ccccc1C1/C(=C(\O)c2c(C)nc3c(C)cccn23)C(=O)C(=O)N1CCCN(C)C (centres undefined)	-	-	-
O=C(CC1CC2CCC1C2)OCC(=O)c1c[nH]c2ccccc12 (centres undefined)	-	.	.
CN(C)c1ccc(P(=O)(OCc2ccccc2)C(O)c2ccncc2)cc1 (centres undefined)	74.0	-	-
COc1ccc(CN=CC2=C(O)CNC2=O)cc1OC	-	-	-
O=C(/C=C/c1cccc([N+](=O)[O-])c1)NCCN1CCOCC1	-	.	.
